Mcl-1 Bim block = inhibitors of Bim peptide binding to Mcl-1, primary screen, biochemical, bead-based flow cytometry, multiplex; AID 1009, 2008; inhibition, % at 10 µM; actives 0.1% (n = 190,000); Induced myeloid leukemia cell differentiation protein Mcl-1 (Homo sapiens), Q07820; Bim peptide-Mcl-1 binding; in the data active = inhibition above about 40%
Mcl1-Bid inh = Mcl-1/Bid binding inhibitors, primary screen, biochemical, TR-FRET, 1536-well; TR-FRET Mcl-1/Bid-Dy647 peptide binding; inhibition, % at 21.7 µM; actives 0.97% (n = 220,000); AID 1021, 2008;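 active = compounds that cut the binding signal by more than half at the single screening dose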;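 note: His-tagged Mcl-1 with europium anti-His antibody binding Bid BH3 peptide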
Mcl1 Noxa PPI = Mcl-1/Noxa binding inhibitors, primary screen, biochemical, TR-FRET, 1536-well; actives 1.5% (n = 220,000); Induced myeloid leukemia cell differentiation protein Mcl-1 (Homo sapiens), Q07820; inhibition, % at 21.7 µM; AID 1022, 2008; TR-FRET Mcl-1/Noxa peptide binding, 2 h;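 active = compounds that cut the protein-peptide binding signal by more than 50% relative to plate controls in a single-dose test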;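 note: His-tagged Mcl-1 with rhodamine Noxa BH3 peptide and terbium anti-His antibody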
MCL1-BIM inh = inhibitors of MCL1 binding to BIM-BH3, primary screen, biochemical, fluorescence polarization; actives 0.68% (n = 320,000); inhibition, % at 10.9 µM; GST-MCL1 / FITC-Bim-BH3 fluorescence polarization; AID 2057, 2009; Induced myeloid leukemia cell differentiation protein Mcl-1 (Homo sapiens), Q07820;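 active = inhibition above the mean inhibition of all tested compounds plus 3 SD, set per campaign, cut at about 40% in these data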;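 note: higher means more loss of mP so more displacement of Bim peptide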
14-3-3 Bad inh = inhibitors of 14-3-3 zeta/Bad binding, primary screen, biochemical, TR-FRET, bovine 14-3-3 zeta; 14-3-3 protein zeta/delta (Bos taurus), P63103; TR-FRET 14-3-3zeta/Dy647-pBad peptide displacement, 1 h; inhibition, % at 21.7 µM; actives 0.71% (n = 220,000);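 active = inhibition above about 70%, limit read from the data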
Target sequence (P63103 whole entry, looked up): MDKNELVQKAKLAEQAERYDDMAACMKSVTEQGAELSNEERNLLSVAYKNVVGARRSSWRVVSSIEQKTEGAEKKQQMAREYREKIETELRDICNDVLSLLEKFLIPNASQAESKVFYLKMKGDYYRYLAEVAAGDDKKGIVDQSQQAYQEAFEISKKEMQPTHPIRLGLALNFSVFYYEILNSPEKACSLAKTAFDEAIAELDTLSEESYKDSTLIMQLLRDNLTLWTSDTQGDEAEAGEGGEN
eIF4E 4G PPI = eIF4E–eIF4G protein interaction inhibitors, primary screen, biochemical, uHTS, TR-FRET, eIF4GI fragment. Eukaryotic translation initiation factor 4E (Mus musculus) + Eukaryotic translation …. TR-FRET eIF4E-eIF4GI(517-606) binding, 2 h. inhibition, % at 21.7 µM. actives 0.37% (n = 220,000). AID 782, 2007;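 active = inhibition above about 30%, limit read from the data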
Of the large screens only hits and unclear results are named; the others gave an inactive call; [ ] = another dose, or the depositor's remark. Sampled rows, rich in hits. Any-hit rate of the full collection: about 2.6%.

Cc1nnc(-c2cccc(Br)c2)c2cn(-c3ccc(Br)cc3)nc12	Mcl1-Bid inh 56
O=C(NCCN1CCOCC1)c1ccc(NS(=O)(=O)c2cccc([N+](=O)[O-])c2)cc1	none (no result: Mcl-1 Bim block, Mcl1-Bid inh, Mcl1 Noxa PPI, 14-3-3 Bad inh, eIF4E 4G PPI)
COc1cc(N2C(=O)C=CC2=O)c(OC)cc1Cl	Mcl1 Noxa PPI 58.7 (no result: Mcl-1 Bim block)
COc1cc(C(=O)Nc2ccncc2)c([N+](=O)[O-])cc1OC	none (no result: Mcl-1 Bim block)
COCCNC(=O)c1onc(CSc2ccccc2C)c1C(=O)O	none
C=CCOC(=O)C1=C(C)N=c2s/c(=C3\C(=O)N(CC(=O)O)c4ccccc43)c(=O)n2C1c1ccc(OC)cc1 (configuration not stated)	Mcl1 Noxa PPI 81 (no result: Mcl-1 Bim block)
O=c1c2cc(N3CCOCC3)ccc2[nH]c(=S)n1Cc1ccco1	Mcl1 Noxa PPI 58 (no result: 14-3-3 Bad inh, eIF4E 4G PPI)
Cc1ccc(S(=O)(=O)NCC(=O)N(CC(=O)NCC2CCCO2)C2CCCC2)cc1 (configuration not stated)	eIF4E 4G PPI 91[fluorescence artefact?]
CC(O)CNCCNCc1c(OCc2ccccc2)ccc2ccccc12 (configuration not stated)	14-3-3 Bad inh 77
COc1ccc(OC)c(NC(=O)CCN2CCCC(C)C2)c1 (configuration not stated)	Mcl1-Bid inh 51
c1cc2c(cc1C1CCCCC1)c1c3n2CCCNC3CCC1 (configuration not stated)	none
C[C@@H](CSc1ccccc1)CN1CC[C@H](NC(=O)OCc2ccccc2)CCC1=O	none (no result: Mcl-1 Bim block, Mcl1-Bid inh, Mcl1 Noxa PPI, 14-3-3 Bad inh, eIF4E 4G PPI)
CCC(C)NC(=O)CSc1nc2cc3c(cc2c(=O)n1Cc1ccco1)OCO3 (configuration not stated)	Mcl1-Bid inh 54 (no result: MCL1-BIM inh)
O=c1[nH]c2ccc(NCc3ccccc3OCc3ccc(Cl)cc3)cc2[nH]1	none (no result: Mcl-1 Bim block, Mcl1-Bid inh, Mcl1 Noxa PPI, 14-3-3 Bad inh, eIF4E 4G PPI)
CC1(c2ccc(OC(F)F)cc2)NC(=O)N(/N=C/c2c(O)ccc3ccccc23)C1=O (configuration not stated)	none
Cc1cccc(-n2c(=S)[nH]c3sc4c(c3c2=O)CCc2ccccc2-4)c1	none (no result: MCL1-BIM inh)
Cc1ccc(-n2c(C)nn(CC#N)c2=O)cc1	14-3-3 Bad inh 86.7
Cc1ccc(C)n1-c1cccc(C(=O)O)c1	Mcl1-Bid inh 88.4, Mcl1 Noxa PPI 98.9, MCL1-BIM inh 70.7
O=S(=O)(c1ccc(Cl)cc1)c1nc(-c2ccco2)oc1N1CCOCC1	14-3-3 Bad inh 76.1 (no result: Mcl-1 Bim block)
CCOC(=O)c1ccc(N=c2ssnc2Cl)cc1	eIF4E 4G PPI 38.8 (no result: MCL1-BIM inh)
O=C(NCCC1CCCCN1S(=O)(=O)c1ccc(F)cc1)C(=O)NCC1CCCO1 (configuration not stated)	none (no result: Mcl-1 Bim block, Mcl1-Bid inh, Mcl1 Noxa PPI, 14-3-3 Bad inh, eIF4E 4G PPI)
Cc1cccc(NC(=O)COC(=O)c2n[nH]c3ccccc23)c1C	none (no result: Mcl-1 Bim block, Mcl1-Bid inh, Mcl1 Noxa PPI, 14-3-3 Bad inh, eIF4E 4G PPI)
COc1ccccc1NC(=S)NCc1ccc2c(c1)OCO2	none
COc1cc([N+](=O)[O-])cc(/C=N/NC(=O)CSc2ccccn2)c1O	none (no result: Mcl-1 Bim block)
Clc1ccc(Cn2cccn2)cn1	none
Cc1ccc(-c2[nH]nc3c2C(c2cccnc2)C(C#N)=C(N)O3)cc1 (configuration not stated)	none
Cc1cccc(C(=O)Nc2ccnc(-c3cccnc3)n2)c1	Mcl1-Bid inh 91
O=[N+]([O-])c1ccc(O)c(N=Cc2sc3ccccc3c2O)c1	Mcl1 Noxa PPI 53.1
NC(=O)c1c(NC(=O)CSc2nnc(-c3ccco3)n2-c2ccccc2)sc2c1CCC2	Mcl1 Noxa PPI 88, eIF4E 4G PPI 31[fluorescence artefact?]
CCN1CCN(Cc2c(O)ccc3c2O/C(=C\C=C\c2ccccc2)C3=O)CC1	none
COc1cc(CNCc2ccccn2)ccc1OCc1cccc(Cl)c1	14-3-3 Bad inh 88
CC1=C/C(=C(/c2cc(C)c(O)c(Br)c2)c2ccccc2S(=O)(=O)O)C=C(Br)C1=O	MCL1-BIM inh 43 (no result: Mcl-1 Bim block, Mcl1-Bid inh, Mcl1 Noxa PPI, 14-3-3 Bad inh, eIF4E 4G PPI)
COC(C[C@@H]1O[C@H]1[C@H](O)[C@@H](C)OCc1ccccc1)OC	none (no result: Mcl-1 Bim block, Mcl1-Bid inh, Mcl1 Noxa PPI, 14-3-3 Bad inh, eIF4E 4G PPI)
COc1ccc(S(=O)(=O)Nc2ccc(-n3cnnn3)cc2)cc1[N+](=O)[O-]	none (no result: Mcl-1 Bim block, Mcl1-Bid inh, Mcl1 Noxa PPI, 14-3-3 Bad inh, eIF4E 4G PPI)
COc1cc2cc3c(N)c(C(=O)NCc4ccco4)sc3nc2cc1OC	Mcl1 Noxa PPI 57
O=C(Nc1sc2c(c1C(=O)c1ccc(Cl)cc1)CCCC2)c1cccnc1	14-3-3 Bad inh 71
O=C1S/C(=C\C=C\c2ccco2)C(=O)N1c1ccccc1	none
